Measured values from PubChem BioAssay (Tox21).
Where “and” joins values, the source holds several entries; their conditions need not be identical. Identical values can stand only once. Inconclusive results are not listed. A call without a number means that no potency is given here. Where a structure was tested more than once in an assay, its records may differ in their call. Calls of active or inactive are those of the source. Unless noted, the call rests on the fitted dose curve; in most records, active means well fitted curve in the direction sought with a large enough effect in the repeat runs; inconclusive means weak or mixed curves; inactive means no such curve, though single readings can be large; an effect the other way counts as inactive or inconclusive.

Experiments:
[1] = qHTS assay to identify small molecule agonists of the RXR signaling pathway - cell viability counter screen (AID 1159529); further: nearly all actives have a fitted effect of over 50% in size; further: potency means the concentration at half of the fitted maximal effect
Summary of the method: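 RXR-alpha-UAS-bla HEK 293T cells in medium with 2% charcoal-stripped FBS were pre-incubated 5 hr, then compound-treated 16 hr at 37 C. Viability was read by CellTiter-Glo luminescence in the same wells as the beta-lactamase assay, with tetraoctyl ammonium bromide as positive control.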

[2] = qHTS assay to identify small molecule antagonists of the retinoid acid receptor (RAR) signaling pathway - cell viability counter screen (AID 1159551); further: nearly all actives have a fitted effect of over 35% in size; further: potency means the concentration at half of the fitted maximal effect
Summary of the method: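 Measured by luminescent ATP detection, viability reflects C3RL4 cells treated 6 h at 37 C with test chemicals in the presence of 1 uM (final) retinol.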

[3] = qHTS assay to identify small molecule antagonists of the retinoic acid receptor (RAR) signaling pathway (AID 1159552; further: nearly all actives have a fitted effect of over 50% in size)
Summary of the method: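 Retinol signaling pathway inhibitors screened in C3RL4 RARE-luciferase reporter cells seeded overnight at 37 C, then compounds added with 1 uM (final) retinol as pathway substrate. After 6 hr at 37 C, luciferase luminescence read after 30 min at room temperature.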

[4] = qHTS assay to identify small molecule agonists of the retinoic acid receptor (RAR) signaling pathway (AID 1159553); further: potency means the concentration at half of the fitted maximal effect
Summary of the method: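 6 hr compound exposure (DMSO vehicle) of overnight-plated C3RL4 RARE-luc cells at 37 C; luminescence quantified after 30 min RT with luciferase reagent.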

[5] = qHTS assay to identify small molecule antagonists of the estrogen related receptor (ERR) signaling pathway - cell viability counter screen (AID 1224818); further: series mostly up to about 46 µM
Summary of the method: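 Compounds dissolved in DMSO were applied to ERR cells seeded at 2,000 per well 6 h earlier. Cell viability followed 17.5 h later via 30-min CellTiter-Fluor fluorescence.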

[6] = qHTS assay to identify small molecule antagonists of the estrogen related receptor (ERR) signaling pathway (AID 1224819;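 further: luminescence from an ERR-driven luciferase reporter measured with One-Glo reagent; series mostly up to about 46 µM; nearly all actives have a fitted effect of over 50% in size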)
Summary of the method: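 Compounds dissolved in DMSO were pin-transferred onto ERR cells that had been plated 6 h earlier, and cells were then incubated 18 h at 37 C; signal was luciferase luminescence via One-Glo.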

[7] = qHTS assay to identify small molecule agonists of the estrogen related receptor (ERR) signaling pathway (AID 1224820)
Summary of the method: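 Luminescence readout (One-Glo, 30 min RT) from NTP-supplied ERR cell line exposed to compounds for 18 h at 37 C. Cells seeded 2,000 per well and pre-incubated 6 h before pin-tool compound transfer.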

[8] = tested on: estrogen-related receptor alpha (ERRalpha) with PGC-1alpha coactivator, human; experiment: qHTS assay to identify small molecule antagonists of the estrogen related receptor signaling pathway with the pleiotropic PPARgamma coactivator (PGC) (AID 1224821; calls by dose curve;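 further: series mostly up to about 46 µM; lower luminescence signal means antagonism of PGC/ERR signalling; nearly all actives have a fitted effect of over 50% in size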)
Summary of the method: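 PGC/ERR reporter cells; 6 h pre-incubation 37 C/5% CO2; pin-tool compound in DMSO, 18 h 37 C; One-Glo added, 30 min RT; luminescence read. qHTS antagonist mode.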

[9] = qHTS assay to identify small molecule antagonists of the estrogen related receptor signaling pathway with the pleiotropic PPARgamma coactivator (PGC) cell viability counter screen (AID 1224822; further: series mostly up to about 46 µM)
Summary of the method: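 Counter screen for cell viability: PGC/ERR cells, 6 h pre-incubation after plating, 17.5 h compound exposure at 37 C, fluorescence from CellTiter-Fluor after 30 min.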

[10] = qHTS assay to identify small molecule agonists of the estrogen related receptor signaling pathway with the pleiotropic PPARgamma coactivator (PGC) (AID 1224823)
Summary of the method: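 Luminescence readout (One-Glo, 30 min RT) from PGC/ERR cell line treated 18 h at 37 C with pin-tool-delivered DMSO compound solutions; cells plated 6 h before dosing. Quantitative HTS format.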

[11] = biological target: Luciferin 4-monooxygenase (Photinus pyralis) (UniProt P08659); experiment: qHTS assay to identify small molecule inhibitors of firefly luciferase (AID 1224835); further: nearly all actives have a fitted effect of over 25% in size; further: potency means the concentration at half of the fitted maximal effect
Sequence of Luciferin 4-monooxygenase (Photinus pyralis) (P08659 whole entry, looked up): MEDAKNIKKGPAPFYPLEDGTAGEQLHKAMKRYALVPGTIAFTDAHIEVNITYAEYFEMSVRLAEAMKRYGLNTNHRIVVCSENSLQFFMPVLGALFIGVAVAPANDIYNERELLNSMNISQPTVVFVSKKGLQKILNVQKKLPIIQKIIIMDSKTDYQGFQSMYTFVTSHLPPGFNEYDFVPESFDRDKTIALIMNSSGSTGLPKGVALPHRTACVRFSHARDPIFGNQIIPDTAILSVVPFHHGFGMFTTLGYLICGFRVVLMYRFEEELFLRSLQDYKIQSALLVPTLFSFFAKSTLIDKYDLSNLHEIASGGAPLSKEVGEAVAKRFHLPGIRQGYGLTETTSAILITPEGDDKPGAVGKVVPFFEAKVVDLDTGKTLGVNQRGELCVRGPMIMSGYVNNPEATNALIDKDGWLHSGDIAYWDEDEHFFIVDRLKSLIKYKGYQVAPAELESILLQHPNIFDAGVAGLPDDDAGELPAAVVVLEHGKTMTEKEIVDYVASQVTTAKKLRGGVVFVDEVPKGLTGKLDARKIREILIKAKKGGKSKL
Summary of the method: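 Quantitative HTS format; KM concentrations of both substrates. Purified P. pyralis FLuc activity quantified from luminescence images.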

[12] = qHTS assay to identify small molecule agonists of the constitutive androstane receptor (CAR) signaling pathway - cell viability counter screen (AID 1224836); further: nearly all actives have a fitted effect of over 45% in size; further: potency means the concentration at half of the fitted maximal effect
Summary of the method: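 HepG2 cells stably carrying hCAR and a CYP2B6-2.2kb reporter; 15-concentration compounds plus PK11195 (final 0.75 uM), 23 hr at 37 C/5% CO2. Viability read by CellTiter-Fluor fluorescence.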

[13] = qHTS assay to identify small molecule antagonists of the constitutive androstane receptor (CAR) signaling pathway - cell viability counter screen (AID 1224837); further: nearly all actives have a fitted effect of over 45% in size; further: potency means the concentration at half of the fitted maximal effect
Summary of the method: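 To flag cytotoxic false antagonists, HepG2 hCAR/CYP2B6-2.2kb cells were treated 23 hr with 15-concentration compound series and 50 nM CITCO at 37 C/5% CO2; CellTiter-Fluor fluorescence was the measured end point.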

[14] = biological target: Nuclear receptor subfamily 1 group I member 3 (Homo sapiens) (UniProt Q14994); experiment: qHTS assay to identify small molecule agonists of the constitutive androstane receptor (CAR) signaling pathway (AID 1224839); further: nearly all actives have a fitted effect of over 15% in size; further: potency means the concentration at half of the fitted maximal effect
Sequence of Nuclear receptor subfamily 1 group I member 3 (Homo sapiens) (Q14994 whole entry, looked up): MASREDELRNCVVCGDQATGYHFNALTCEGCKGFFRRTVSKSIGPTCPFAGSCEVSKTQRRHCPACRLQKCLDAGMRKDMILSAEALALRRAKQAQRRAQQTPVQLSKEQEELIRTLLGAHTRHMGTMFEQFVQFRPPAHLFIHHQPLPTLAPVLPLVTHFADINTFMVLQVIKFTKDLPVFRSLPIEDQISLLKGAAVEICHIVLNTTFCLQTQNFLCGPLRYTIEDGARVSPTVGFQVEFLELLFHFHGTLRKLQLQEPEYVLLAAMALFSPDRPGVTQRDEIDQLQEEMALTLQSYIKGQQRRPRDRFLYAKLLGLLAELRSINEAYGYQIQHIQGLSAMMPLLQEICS
Summary of the method: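 HepG2 cells stably co-transfected with hCAR and a CYP2B6-2.2kb luciferase reporter; compounds at 15 concentrations with 0.75 uM PK11195 present. After 24 hr at 37 C, luciferase read by ONE-Glo luminescence.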

[15] = qHTS assay to identify small molecule antagonists of the estrogen related receptor signaling pathway with the pleiotropic PPARgamma coactivator (PGC) from Tox21 10K library - cell viability counter screen (AID 1224840; active means well fitted cell-killing curve with a large enough effect in the repeat runs, not every such curve was filed as active; further: nearly all actives have a fitted effect of over 40% in size; further: potency means the concentration at half of the fitted maximal effect)
Summary of the method: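 Seeded PGC/ERR cells (2,000/well, 6 h, 37 C/5% CO2) get compound by pin tool; 17.5 h incubation at 37 C; CellTiter-Fluor added, 30 min, fluorescence measured.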

[16] = qHTS assay to identify small molecule antagonists of the estrogen related receptor signaling pathway with the pleiotropic PPARgamma coactivator (PGC) from Tox21 10K library (AID 1224841; call rule not given here; further: potency means the concentration at half of the fitted maximal effect)
Summary of the method: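 Test chemicals dissolved in DMSO were applied to pre-incubated (6 h) PGC/ERR cells at 2,000 cells/well for an 18 h, 37 C treatment; reporter luminescence was then read using One-Glo.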

[17] = qHTS assay to identify small molecule agonists of the estrogen related receptor signaling pathway with the pleiotropic PPARgamma coactivator (PGC) from Tox21 10K library (AID 1224842); further: nearly all actives have a fitted effect of over 15% in size
Summary of the method: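 PGC/ERR reporter cells (NTP line) were seeded 2,000 per well, rested 6 h at 37 C/5% CO2, then pin-dosed with compounds in DMSO for 18 h at 37 C; luciferase read by One-Glo luminescence after 30 min at room temperature.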

[18] = biological target: Thyrotropin receptor (Homo sapiens) (UniProt P16473); experiment: qHTS assay to identify small molecule agonists of the thyroid stimulating hormone receptor (TSHR) signaling pathway (AID 1224843; calls by dose curve; further: nearly all actives have a fitted effect of over 45% in size; further: potency means the concentration at half of the fitted maximal effect)
Sequence of Thyrotropin receptor (Homo sapiens) (P16473 whole entry, looked up): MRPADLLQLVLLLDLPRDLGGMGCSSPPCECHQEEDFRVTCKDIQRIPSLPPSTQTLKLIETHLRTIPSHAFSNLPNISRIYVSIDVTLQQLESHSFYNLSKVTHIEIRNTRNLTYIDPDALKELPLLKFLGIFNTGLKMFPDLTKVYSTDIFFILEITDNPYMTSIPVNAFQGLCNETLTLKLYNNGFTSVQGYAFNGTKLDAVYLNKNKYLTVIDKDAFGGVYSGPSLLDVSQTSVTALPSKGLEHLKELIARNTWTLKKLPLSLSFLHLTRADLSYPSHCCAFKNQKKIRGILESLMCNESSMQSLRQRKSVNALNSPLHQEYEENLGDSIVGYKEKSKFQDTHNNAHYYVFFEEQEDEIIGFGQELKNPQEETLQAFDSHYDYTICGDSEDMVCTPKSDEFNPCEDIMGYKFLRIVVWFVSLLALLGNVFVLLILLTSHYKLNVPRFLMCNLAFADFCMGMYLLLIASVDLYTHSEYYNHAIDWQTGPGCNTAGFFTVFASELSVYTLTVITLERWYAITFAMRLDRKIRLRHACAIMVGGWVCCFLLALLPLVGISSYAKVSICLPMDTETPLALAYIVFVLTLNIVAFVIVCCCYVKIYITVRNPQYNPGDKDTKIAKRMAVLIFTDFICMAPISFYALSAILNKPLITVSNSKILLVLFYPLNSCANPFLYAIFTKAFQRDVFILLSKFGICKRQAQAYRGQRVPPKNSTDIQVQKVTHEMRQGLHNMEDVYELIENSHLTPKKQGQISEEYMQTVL
Summary of the method: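 Using 15 concentrations per compound in triplicate, cAMP production was monitored in TSHR-HEK293 cells after 30 min compound incubation at RT; HTRF reagents followed, with fluorescence intensity recorded after 1 h.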

[19] = biological target: Nuclear receptor subfamily 1 group I member 3 (Homo sapiens) (UniProt Q14994); experiment: qHTS assay to identify small molecule antagonists of the constitutive androstane receptor (CAR) signaling pathway (AID 1224838);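 further: HepG2 cells stably expressing hCAR with CYP2B6 luciferase reporter stimulated by CITCO; nearly all actives have a fitted effect of over 40% in size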; further: potency means the concentration at half of the fitted maximal effect
Summary of the method: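 Human hepatoma HepG2 cells expressing hCAR and a CYP2B6 promoter (2.2 kb) luciferase construct; compound titration (15 points) with 50 nM CITCO final, 24 h at 37 C/5% CO2; luminescence via ONE-Glo after 30 min at room temperature.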

[20] = qHTS assay to identify small molecule antagonists of the estrogen related receptor (ERR) signaling pathway from Tox21 library - cell viability counter screen (AID 1224834); further: nearly all actives have a fitted effect of over 30% in size; further: potency means the concentration at half of the fitted maximal effect
Summary of the method: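 Seeded ERR cells were rested 6 h at 37 C/5% CO2 before compounds, positive and negative controls or DMSO were added. Incubation continued for 17.5 h, and viability was then quantified by CellTiter-Fluor fluorescence.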

| SMILES | Potency [1] | Potency [2] | Potency [3] | Potency [4] | outcome [5] | Potency [6] | outcome [7] | outcome [8] | Potency [9] | outcome [10] | Potency [11] | Potency [12] | Potency [13] | Potency [14] | Potency [15] | Potency [16] | Potency [17] | Potency [18] | Potency [19] | Potency [20] |
| --- | --- | --- | --- | --- | --- | --- | --- | --- | --- | --- | --- | --- | --- | --- | --- | --- | --- | --- | --- | --- |
| CN(C)CCOC(C)(c1ccccc1)c1ccccn1 (stereo not drawn) | inactive | inactive | inactive | inactive | inactive | inactive | inactive | inactive | inactive | inactive | inactive | inactive | inactive | inactive | inactive | inactive | inactive | inactive | – | – |
| Cc1ncc([N+](=O)[O-])n1CCO | inactive | inactive | inactive | inactive | – | – | – | – | – | – | inactive | inactive | inactive | inactive | inactive | inactive | inactive | inactive | – | – |
| CCCc1cc(=O)[nH]c(=S)[nH]1 | inactive | inactive | inactive | inactive | – | – | – | – | – | – | inactive | inactive | inactive | inactive | inactive | – | – | inactive | inactive | – |
| Cc1cc(C)nc(NS(=O)(=O)c2ccc(N)cc2)n1 | inactive | inactive | inactive | inactive | – | – | – | – | – | – | inactive | inactive | inactive | inactive | inactive | – | – | inactive | – | inactive |
| CC1(C)O[C@@H]2C[C@H]3[C@@H]4CCC5=CC(=O)C=C[C@]5(C)[C@@]4(F)[C@@H](O)C[C@]3(C)[C@]2(C(=O)CO)O1 | inactive | inactive | inactive | inactive | – | – | – | – | – | – | inactive | inactive | inactive | – | inactive | inactive | inactive | – | – | inactive |
| O=C1OC2(c3ccccc31)c1cc(Br)c(O)c(Br)c1Oc1c2cc(Br)c(O)c1Br | inactive | inactive | inactive | inactive | – | – | – | – | – | – | 28.7 µM (active) and 36.6 µM (active) | – | 7.81 µM (active) and 25 µM (active) | inactive | – | – | – | – | – | 11 µM (active) and 25 µM (active) and 26.6 µM (active) |
| O=c1[nH]cnc2c1ncn2[C@H]1CC[C@@H](CO)O1 | inactive | inactive | inactive | inactive | – | – | – | – | – | – | inactive | inactive | inactive | inactive | inactive | inactive | inactive | inactive | inactive | – |
| NC1CCCCC1 | inactive | inactive | inactive | inactive | – | – | – | – | – | – | inactive | inactive | inactive | inactive | inactive | – | – | 194 nM (active) and inactive | – | inactive |
| Cn1c(=O)c2c(ncn2C)n(C)c1=O | inactive | inactive | inactive | inactive | inactive | inactive | inactive | inactive | inactive | inactive | – | – | – | inactive | inactive | – | inactive | – | – | 55.1 µM (active) and inactive |
| Nc1c(N=Nc2ccc(-c3ccc(N=Nc4cc(S(=O)(=O)O)c5ccccc5c4N)cc3)cc2)cc(S(=O)(=O)O)c2ccccc12 | inactive | 17.2 µM (active) | inactive | inactive | – | – | – | – | – | – | 39.9 µM (active) | 27.3 µM (active) | 24.3 µM (active) | inactive | 21.7 µM (active) | 21.7 µM (active) | inactive | – | 27.3 µM (active) | – |
| C=CCc1ccc(O)c(OC)c1 | inactive | inactive | inactive | inactive | – | – | – | – | – | – | inactive | inactive | inactive | inactive | inactive | – | – | inactive | inactive | inactive |
| COc1ccc(CN(CCN(C)C)c2ccccn2)cc1 | 40.2 µM (active) and inactive | inactive | inactive | inactive | inactive | – | – | – | inactive | – | inactive | inactive | inactive | – | inactive | – | – | – | – | – |
| CCCCOC(=O)c1ccc(O)cc1 | inactive | inactive | inactive | 27.3 µM (active) | – | – | – | – | – | – | 80.7 µM (active) and 63.3 µM (active) and inactive | inactive | inactive | 55.1 µM (active) and 30.6 µM (active) and inactive | inactive | – | – | inactive | inactive | inactive |
| CS(=O)(=O)OCCCCOS(C)(=O)=O | inactive | inactive | inactive | inactive | – | – | – | – | – | – | inactive | inactive | inactive | – | inactive | 30.7 µM (active) and inactive | inactive | inactive | – | inactive |
| CC(C)c1c(C(=O)Nc2ccccc2)c(-c2ccccc2)c(-c2ccc(F)cc2)n1CC[C@@H](O)C[C@@H](O)CC(=O)O | inactive | inactive | – | inactive | inactive | – | – | – | inactive | – | – | inactive | inactive | inactive | inactive | – | – | inactive | – | – |
| O=C1NC(=O)C(c2ccccc2)(c2ccccc2)N1 | inactive | inactive | – | – | inactive | – | – | – | inactive | – | inactive | inactive | inactive | inactive | inactive | – | – | inactive | – | inactive |
